3 compounds from PubChem BioAssay can be followed below.

Values joined by “and” are separate entries in the source; they are usually repeats but may differ in a detail not shown here. Identical values can stand only once. Records with an inconclusive call do not appear. Active and inactive are the calls of the source.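 The calls were made as follows, unless noted: active = normalized viability below 100% at a tested concentration; inactive = the rest.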

Test [1] is described as follows: polyglutamine-triggered caspase-3 activation inhibitors, cell-based (AID 1583). The settings on record: polyglutamine-induced caspase-3 activation, cell assay; stronger effect = higher value;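 tested at 10 µM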.
Test [2] can be described thus: suppressors of polyQ aggregation in yeast, 75Q-TubU reporter (AID 1593). Conditions: Yeast 75Q polyglutamine aggregation reporter.
The nature of test [3]: inhibitors of mitochondrial cytochrome c release, biochemical, purified mitochondria (AID 1603).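 Also: mouse liver mitochondria challenged with calcium chloride; signal normalized to the plate average as 100%.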 Conditions: stronger effect = lower value.
A short description of test [4]: liver-stage malaria parasite growth inhibition, primary screen, cell-based, HepG2, luciferase luminescence, HepG2 viability (AID 624349; in the data active = parasite load remaining mostly below about 12%, no sharp cut-off; inactive = mostly above about 10%;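 also: 100% = mean of DMSO negative control wells on the same plate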). The settings on record: P. berghei liver stage in HepG2, luciferase luminescence, concentration not given here; parasite load remaining: stronger effect = lower value; viability: measured here: HepG2 viability without parasites.
The nature of test [5]: differential killing of epithelial or mesenchymal cells, primary screen, imaging, PC-3E GFP, TEM4-18 mCherry, co-culture (AID 1345086;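 active = compounds killing one labelled cell type while sparing the other, by normalised counts and ratio limits, not self-fluorescent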;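 as to all read-outs here: cells exposed to compound for 72 h before imaging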;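 as to red/green cell ratio (normalised): normalised mesenchymal count divided by normalised epithelial count so high means epithelial killing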). The settings on record: imaging cell counts, at 1 µM; for red/green cell ratio (normalised): actives lie on both sides, counts scaled to control wells, 1 = unselective.
Test [6] concerns Aerobactin synthetase IucA (Klebsiella pneumoniae). The test is described as follows: IucA aerobactin synthetase inhibitors, biochemical, Tocris library, absorbance (AID 1345561; call rule not given here;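 also: 100% = enzyme without compound and 0% = no enzyme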). Conditions: purified IucA enzyme assay, absorbance (OD) read-out; stronger effect = lower value;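 tested at 8 µM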.
Test [7] in a line: growth inhibition of DIPG glioma cells, dose response, cell-based, SU-DIPG-XVII, MIPE5.0, CellTiter-Glo, qHTS (AID 1347060; cut-off not given, nearly all actives have AC50 up to about 26 µM;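 also: cells exposed to compound for 48 hours before viability readout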). The settings on record: SU-DIPG-XVII viability, CellTiter-Glo ATP luminescence. Background: In ATP-based viability assays light output follows the ATP content of the culture.
The nature of test [8]: growth inhibition of DIPG glioma cells, dose response, cell-based, SU-DIPG-XIII, MIPE4.0, CellTiter-Glo, qHTS (AID 1347061; cut-off not given, nearly all actives have AC50 up to about 37 µM;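 also: cells exposed to compound for 48 hours before readout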). The settings on record: SU-DIPG-XIII viability, CellTiter-Glo ATP luminescence.
Test [9] can be described thus: growth inhibition of DIPG glioma cells, dose response, cell-based, JHH-DIPG-1, MIPE4.0, CellTiter-Glo, qHTS (AID 1347062; cut-off not given, nearly all actives have AC50 up to about 27 µM;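 also: cells exposed to compound for two days before readout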). Conditions: JHH-DIPG-1 viability, CellTiter-Glo ATP luminescence.
A short description of test [10]: growth inhibition of DIPG glioma cells, dose response, cell-based, SU-DIPG-IV, MIPE4.0, CellTiter-Glo, qHTS (AID 1347063; cut-off not given, nearly all actives have AC50 up to about 30 µM;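 also: compound exposure lasted 48 hours before the viability readout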). Conditions: SU-DIPG-IV viability, CellTiter-Glo ATP luminescence.
Test [11] can be described thus: growth inhibition of DIPG glioma cells, dose response, cell-based, SU-DIPG-XIII, MIPE5.0, CellTiter-Glo, qHTS (AID 1347064; cut-off not given, nearly all actives have AC50 up to about 23 µM;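 also: cells exposed to compound for 48 hours before the viability read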). Conditions: SU-DIPG-XIII viability, CellTiter-Glo ATP luminescence.
A short description of test [12]: viability loss in pontine glioma line – cell-based, SU-DIPG-XXV, MIPE5.0, CellTiter-Glo, qHTS, dose response (AID 1347065; cut-off not given, nearly all actives have AC50 up to about 26 µM;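 also: cells exposed to compound for 48 hours before ATP readout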). Conditions: CellTiter-Glo ATP luminescence.
Test [13] in a line: SU-DIPG-VI glioma cell viability, MIPE4.0 library, CellTiter-Glo luminescence, qHTS (AID 1347066; cut-off not given, nearly all actives have AC50 up to about 30 µM;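 also: cells exposed to compound for 48 hours before readout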). The settings on record: CellTiter-Glo ATP luminescence.
Test [14] in a line: JHH-DIPG-1 glioma cell viability, MIPE5.0 library, CellTiter-Glo luminescence, qHTS (AID 1347067; cut-off not given, nearly all actives have AC50 up to about 26 µM;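 also: cells exposed to compound for 48 hours before readout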). Conditions: JHH-DIPG-1 glioma viability, CellTiter-Glo ATP luminescence.
A short description of test [15]: SU-DIPG-XXV glioma cell viability, MIPE5.0 library, qHTS (AID 1347068; cut-off not given, nearly all actives have IC50 up to about 30 µM;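 also: cells exposed to compound for 48 hours before viability readout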). A general note: Quantitative high-throughput screening tests each substance at several concentrations.
The nature of test [16]: sensitizers of A549 cells to miR-34 induction, primary screen, imaging, A549 dox-inducible miR-34, nuclei and caspase counts (AID 1347080;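 active = compounds whose cell count with miR-34 switched on is under 0.7 times the count with it off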). The settings on record: A549 miR-34 inducible, Hoechst nuclei count, 48 h.
Test [17] can be described thus: modifiers of HSF1 nuclear foci, imaging, Selleck Cancer Library (AID 1347162; in the data active = plate-normalised HSF1 focus index below about 0.46). Conditions: human cells, at 10 µM; SSMD: measured here: HSF1 foci SSMD mean; cell count: measured here: cell number; plate-normalised HSF1 focus index: stronger effect = lower value.
Test [18] is described as follows: survival rescue of mitochondrial mutant cells in low glucose, primary screen, MELAS cybrids, Rieske KO mouse fibroblasts, CellTiter-Glo (AID 1508586;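 active = mean z-score across replicates of 1.96 or higher in either the MELAS or the Rieske mutant cell line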;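 also: z relative to plate mean and SD of compound and empty wells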).
Test [19] is described as follows: ovarian cancer cell viability with rucaparib, profiling panel, oncology-focused library, rucaparib conditional (AID 1508598). Conditions: patient-derived ovarian cancer cells, CellTiter-Glo viability, 144 h, stronger effect = lower value.
Test [20] in a line: viability rescue of complex I mutant cybrids, primary screen, cell-based, galactose medium, ATP luminescence (AID 1645843;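 active = z-score of at least 1.8 in each of two replicates, scored against plate mean and spread of sample wells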;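 also: positive z means more ATP and so rescue of galactose-driven cybrid death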). Conditions: complex I mutant cybrid cells, 72 h, stronger effect = higher value.
Setting [21] is: measured here: epithelial PC-3E GFP cell survival.
Setting [22] is: measured here: mesenchymal TEM4-18 mCherry cell survival.

As a reminder, the inhibition is the relative decrease from the control value, in per cent. A word on the viability: it is a read-out of living cells in per cent, often relative to untreated cells. `NC[C@H]1O[C@H](O[C@H]2C(O[C@@H]3O[C@H](CO)[C@@H](O)[C@H]3O)[C@@H](O)[C@H](N)C[C@@H]2N)[C@H](N)[C@@H](O)[C@@H]1O` (some centres not stated): the inhibition in [1] was -18.6%. For the same compound, the score in test [2] was 1.41. Besides, the cytochrome c release ratio in test [3] is 0.95. In addition, in [4], the parasite load remaining is 166% (inactive) and the viability came out at 89%. For the same compound, in [5], the red/green cell ratio (normalised) is 0.87 (inactive). In [5] (setting [21]), this compound gave a normalised cell number of 1.26. The normalised cell number in [5] (setting [22]) is 1.1.
Take `NC[C@@H]1O[C@H](O[C@@H]2[C@@H](CO)OC(O[C@@H]3[C@@H](O)[C@H](N)C[C@H](N)[C@H]3O[C@H]3O[C@H](CO)[C@@H](O)[C@H](O)[C@H]3N)[C@@H]2O)[C@H](N)[C@@H](O)[C@@H]1O` (some centres not stated): the parasite load remaining in test [4] was 141% (inactive). Further, the viability in test [4] amounted to 87.6%. Further, the red/green cell ratio (normalised) in test [5] was 1.21 (inactive). The figures for the normalised cell number in test [5] (setting [21]) and in test [5] (setting [22]) were 0.93 and 1.13, respectively.
Usually remaining activity stands for the signal under treatment as a percentage of the control signal. A word on the AC50: it is the concentration giving half of the maximal activity seen. What is called IC50 is the concentration at which inhibition is half-maximal. For `NC(=O)Nc1sc(-c2ccc(F)cc2)cc1C(N)=O`, the parasite load remaining in test [4] was 72.5% (inactive). In addition, the viability was 79.5% in [4]; 113% (inactive) in test [19] (at 0.000305 µM, OCI-C5x cells, with rucaparib 10 µM, 100% = cells with rucaparib alone); 127% (inactive) in test [19] (at 0.000305 µM, OCI-C5x cells, without rucaparib); 116% (inactive) in test [19] (at 0.000305 µM, OCI-P5x cells, with rucaparib 20 µM, 100% = cells with rucaparib alone); 109% (inactive) in [19] (at 0.000305 µM, OCI-P5x cells, without rucaparib); 118% (inactive) in test [19] (at 0.00122 µM, OCI-C5x cells, with rucaparib 10 µM, 100% = cells with rucaparib alone). Moreover, the viability in test [19] (at 0.00122 µM, OCI-C5x cells, without rucaparib) was 126% (inactive); in [19] (at 0.00122 µM, OCI-P5x cells, with rucaparib 20 µM, 100% = cells with rucaparib alone), 106% (inactive); in test [19] (at 0.00122 µM, OCI-P5x cells, without rucaparib), 106% (inactive); in test [19] (at 0.00488 µM, OCI-C5x cells, with rucaparib 10 µM, 100% = cells with rucaparib alone), 124% (inactive); in [19] (at 0.00488 µM, OCI-C5x cells, without rucaparib) it was 131% (inactive); in [19] (at 0.00488 µM, OCI-P5x cells, with rucaparib 20 µM, 100% = cells with rucaparib alone) it was 105% (inactive). Further, the viability in test [19] (at 0.00488 µM, OCI-P5x cells, without rucaparib) is 104% (inactive); in test [19] (at 0.0195 µM, OCI-C5x cells, with rucaparib 10 µM, 100% = cells with rucaparib alone), 115% (inactive); in test [19] (at 0.0195 µM, OCI-C5x cells, without rucaparib), 108% (inactive); in test [19] (at 0.0195 µM, OCI-P5x cells, with rucaparib 20 µM, 100% = cells with rucaparib alone), 102% (inactive); in test [19] (at 0.0195 µM, OCI-P5x cells, without rucaparib) it was 101% (inactive); in test [19] (at 0.0781 µM, OCI-C5x cells, with rucaparib 10 µM, 100% = cells with rucaparib alone) it was 115% (inactive). Moreover, the viability in test [19] (at 0.0781 µM, OCI-C5x cells, without rucaparib) is 109% (inactive); in test [19] (at 0.0781 µM, OCI-P5x cells, with rucaparib 20 µM, 100% = cells with rucaparib alone), 102% (inactive); in test [19] (at 0.0781 µM, OCI-P5x cells, without rucaparib), 98.9% (active); in test [19] (at 0.313 µM, OCI-C5x cells, with rucaparib 10 µM, 100% = cells with rucaparib alone) it was 124% (inactive); in test [19] (at 0.313 µM, OCI-C5x cells, without rucaparib) it was 105% (inactive); in [19] (at 0.313 µM, OCI-P5x cells, with rucaparib 20 µM, 100% = cells with rucaparib alone), 95.8% (active). Moreover, the viability in [19] (at 0.313 µM, OCI-P5x cells, without rucaparib) was 93% (active); in test [19] (at 1.25 µM, OCI-C5x cells, with rucaparib 10 µM, 100% = cells with rucaparib alone), 125% (inactive); in test [19] (at 1.25 µM, OCI-C5x cells, without rucaparib) it was 104% (inactive); in [19] (at 1.25 µM, OCI-P5x cells, with rucaparib 20 µM, 100% = cells with rucaparib alone) it was 92.8% (active); in test [19] (at 1.25 µM, OCI-P5x cells, without rucaparib), 87.7% (active); in test [19] (at 5 µM, OCI-C5x cells, with rucaparib 10 µM, 100% = cells with rucaparib alone) it was 95.3% (active). The viability was 67.2% (active) in test [19] (at 5 µM, OCI-C5x cells, without rucaparib); 39% (active) in test [19] (at 5 µM, OCI-P5x cells, with rucaparib 20 µM, 100% = cells with rucaparib alone); 60.3% (active) in [19] (at 5 µM, OCI-P5x cells, without rucaparib). The remaining activity in [6] was 122% (inactive). For the same compound, the AC50 in test [7] is 9.34 µM (active); in [8], 11.8 µM (active); in [9] it was 4.69 µM (active); in test [10], 1.05 µM (active); in [11], 20.9 µM (active); in test [12] it was 7.42 µM (active). Further, the concentration at half-maximal activity (AC50) in test [13] is 16.6 µM (active); in test [14] it was 5.9 µM (active). The half-maximal inhibitory concentration (IC50) in test [15] is 14.8 µM (active). Moreover, the fold change in test [16] (stronger effect = lower value, cell number ratio, induced over uninduced) was 0.943 (inactive) and 1.1 (inactive); in test [16] (measured here: relative caspase fold change +Dox/-Dox), 0.476 and 0.704. The cell count in test [16] (measured here: total cells with miR-34 induction, stronger effect = lower value) is 1490 and 2380; in [16] (measured here: total cells without miR-34 induction), 1580 and 2160; in test [17], 6750. Also, the SSMD in test [17] is -1.15. Moreover, the plate-normalised HSF1 focus index in test [17] was 0.95 (inactive). Further, the z-score was 0.0212 (inactive) in [18] (MELAS cybrid survival, CellTiter-Glo 48 h, stronger effect = higher value); 0.196 in test [18] (Rieske KO mouse fibroblast survival, CellTiter-Glo 72 h); 0.96 (inactive) in [20].
